# The whole screen tested about 48,000 compounds, of which about 13,000 (27%) showed an effect of 50% or more. This is one part of the list.
# Tested on: Wolbachia pipientis
# Test: Anti-Wolbachia Cell-Based Screen
# Format: functional
# Parameters: scale not given: in the data most compounds retested in dose-response had high values
# Settings: 5 µM
row,Structure (SMILES),Percent Effect [%]
1,CC(C)CCN1C(=O)CC(N(C)Cc2nc3ccccc3c(=O)[nH]2)C1=O (stereo unspecified),-3.315
2,O=C(C1CCOC1)N1CCN(CC2CC2)c2ccccc21 (stereo unspecified),109.4
3,Cc1ccnc(NC(=O)CCNC(=O)c2ccccc2Cl)c1,8.062
4,CCCN1C[C@H]2CC[C@@H]1CN(C(=O)c1ccc(N(C)CCO)cc1)C2,-0.2946
5,CC1N(C)C(=O)COC12CCN(Cc1nccs1)CC2.O=C(O)C(F)(F)F (stereo unspecified),126.1
6,O=C(Cc1ccsc1)NCC1Cn2nnc(-c3ccoc3)c2CO1 (stereo unspecified),-0.8336
7,O=C(NCc1ccncc1)N(Cc1ccc(F)cc1F)C1CC1,-2.267
8,Cc1ccc(S(=O)(=O)N2CCN(Cc3ccncc3)CC2)c(Cl)c1,109.7
9,O=C(c1cnccn1)N1CCC(Oc2ncccc2Cl)CC1,33.47
10,Fc1cnc(N2CC[C@@H](N3CCOCC3)[C@@H]2Cc2ccccc2)nc1,-1.587
11,Cc1cc(C)nc(Nc2cc(C3CCCN(C)C3)nc(C)n2)n1.O=CO (stereo unspecified),-14.01
12,COc1cccc(CNC(C)c2ccc(-n3ccnc3)cc2)c1O (stereo unspecified),3.228
13,CCn1nc(C)c(CN(CCOC)C(=O)c2cnc(C)nc2O)c1C,-5.757
14,CC(C)N1CCCCC1CCn1cnc2cc(C(F)(F)F)ccc2c1=O (stereo unspecified),86.9
15,CCc1nncn1CCNC(=O)N1CCN(Cc2ccccc2)CC1,122
16,O=C(NCCCNc1cccnc1)c1ccc2nccn2c1,1.237
17,O=C(CS(=O)(=O)c1cccc[n+]1[O-])NC1CCCc2ccccc21 (stereo unspecified),4.468
18,Cl.c1cc(CNCc2ccc(Cn3cncn3)cc2)c2c(c1)OCCO2,98.52
19,COc1ccc(OC)c(C(=O)N(C)Cc2nnc3ccccn23)c1,126.3
20,CS(=O)(=O)N1CCC2(CC1)CC(Oc1ccccn1)CO2.O=C(O)C(F)(F)F (stereo unspecified),10.24
21,Fc1cccc(CN2CCC(c3noc(-c4ccccn4)n3)CC2)c1F,179
22,CCN(Cc1ccco1)C(=O)NCC(c1cccs1)N(C)C (stereo unspecified),-4.593
23,O=C(c1ccnn1-c1ccc2ccccn12)N1CCOCC1,95.26
24,COc1cccc(N2CCN(C(=O)C(OC)c3ccccc3)CC2=O)c1 (stereo unspecified),13.04

row,Structure (SMILES),Percent Effect [%]
1,Cc1ccc(N2CCCC(NCCS(C)(=O)=O)C2)nn1 (stereo unspecified),2.432
2,CN(C)C[C@@H]1CN(C(=O)Cc2ccc3ccccc3c2)C[C@@H]1CO,-10.12
3,CCOc1ccnc(N2CCN(C(=O)c3cc(Cl)c[nH]3)CC2)n1,-0.9133
4,COc1cccc(OCc2cc(C(=O)N3CC(O)C3)n[nH]2)c1,-9.479
5,CN(CC(=O)N1CCCC1)C(=O)c1ccccc1F,15.74
6,CN(C)C(=O)CNC(=O)c1cc2c(s1)CCN2S(C)(=O)=O,110.9
7,CN(Cc1cccnc1)[C@@H]1CN(C(=O)c2ccoc2)[C@@H]2CCCO[C@H]12.O=C(O)C(F)(F)F.O=C(O)C(F)(F)F,116.4
8,CCn1c(C2CCCN(C(=O)C(C)(C)OC)C2)nn(CCN(C)C)c1=O (stereo unspecified),-8.02
9,CSc1ccc(-c2nc(CN3CCC(C(N)=O)CC3)c(C)o2)cc1,12.72
10,O=C(O)C(F)(F)F.O=C([C@H]1C[C@H]2OCC[C@H]2N(Cc2ccoc2)C1)N1CCCO1,7.487
11,O=S1(=O)COCCN1Cc1ccc(F)c(C(F)(F)F)c1,116.1
12,O=C(O)C(F)(F)F.O=C([C@H]1COC[C@H]2CN(c3ncc(F)cn3)C[C@H]21)N1CCOCC1,-8.043
13,CCC(C)Oc1ccccc1CN1Cc2ncccc2C1=O (stereo unspecified),3.69
14,CC(CNC(=O)c1cc(N2CCNC2=O)ccc1F)c1ccccc1 (stereo unspecified),-2.028
15,COC(=O)CCC(=O)NC1CCCc2cc(OC(F)F)ccc21 (stereo unspecified),7.111
16,COc1c(C)cnc(CN(C)C(=O)c2ccccn2)c1C,13.08
17,CC(C)c1nc2n(n1)CC(NCc1ncc(-c3ccccc3)o1)CC2 (stereo unspecified),-0.3467
18,COc1ccc(-c2noc([C@@H](C)NC(=O)CC(C)C)c2C(=O)O)cc1,0.3938
19,CCCn1cnnc1CNC1CCSC1 (stereo unspecified),5.781
20,CCNc1cc2c(nn1)CCN(C(=O)c1cc3c(s1)CCOC3)C2,6.196
21,CCc1nc(C2CCCN(C(=O)c3c[nH]c(C(C)C)n3)C2)no1 (stereo unspecified),7.02
22,CCc1ncc(CN2CCc3nc4sc(C)cc4c(=O)n3CC2)cn1,98.79
23,CS(=O)(=O)N1CC[C@@H]2[C@@H]1CCN2Cc1ccc2c(c1)OCO2.O=C(O)C(F)(F)F,-17.32
24,CC(=O)c1cc(Br)cc(F)c1OCC(=O)NC1CC1,100.7

row,Structure (SMILES),Percent Effect [%]
1,COc1nc2c(cc1C(=O)NCc1noc(Cc3cccs3)n1)CCC2,-29.09
2,COCCCNC(=O)CN(C)C(=O)c1cc(C)ccc1N(C)C(C)C,-2.233
3,Cc1cc(C(F)(F)F)cc(=O)n1CCCn1cnnn1,-2.026
4,Cc1cc(C)n(CC2CCCCN2CC(=O)Nc2nccs2)n1 (stereo unspecified),-11.15
5,CNC(=O)c1cnc(/C=C/c2cc(OC)c(OC)c(OC)c2)s1,2.96
6,CCOc1ccc(NC(=O)Nc2cc(N3CCCCC3)ncn2)cc1,16.35
7,Cc1noc(CCCNS(=O)(=O)N2CCCC2c2ccco2)n1 (stereo unspecified),-11.05
8,CC(C)Cc1nnc2sc(-c3cc(C(C)C)n[nH]3)nn12,131.5
9,CN(Cc1ccncc1)C1COC2(CCN(Cc3cccs3)CC2)C1.O=C(O)C(F)(F)F.O=C(O)C(F)(F)F.O=C(O)C(F)(F)F (stereo unspecified),100.2
10,CCN1CC(CN(C)Cc2nc(-c3ccc(C)o3)oc2C)CC1=O (stereo unspecified),106.5
11,CC[C@@]1(O)CCN(C(=O)c2ccc(SC)cc2)C[C@H]1O,-2.102
12,Cc1nnc([C@H]2CC[C@@H]3[C@@H](CCN3CC3CCOCC3)O2)o1,-4.928
13,Cc1ccc(CCC(=O)N2CCOCC2)cc1Cl,-2.511
14,CC(C)c1nc(-c2ccc(=O)[nH]n2)n(-c2ccc3c(c2)OCO3)n1,-26.15
15,CN(C)S(=O)(=O)N1C[C@@H]2CC[C@H](C1)N(CCC(=O)NCc1ccco1)C2,-9.336
16,COc1ccc(-c2nc(CN3CCCS3(=O)=O)co2)cc1,-14.94
17,O=C(C1CCOCC1)N1C[C@H]2CCC[C@@]2(COCc2ccccn2)C1,98.54
18,Cc1ccc(C(=O)NCc2ccc(N(C)C)cc2)cn1,-15.59
19,CC(C)CN1C(=O)CO[C@@H]2CN(C(=O)C3CCOCC3)C[C@H]21,-22.5
20,CC(C)c1nnc(CN2CCC3(CC2)Nc2ccccc2NC3=O)o1,8.635
21,Cc1oc(C(=O)Nc2ccccc2F)cc1S(N)(=O)=O,99.25
22,Cn1cc(C(=O)CC2CCCN2C(=O)c2c[nH]c3ccccc23)cn1 (stereo unspecified),107.8
23,COC(=O)c1cccc(-c2nc(CC3CCN(C)CC3)no2)c1,-1.18
24,CC(C)OC[C@H]1CCC[C@]12CN(S(=O)(=O)c1cn(C)cn1)CCO2,110

row,Structure (SMILES),Percent Effect [%]
1,O=C(NCCOc1ccc2c(c1)OCO2)C1CC(=O)N(CC2CC2)C1 (stereo unspecified),4.084
2,O=C(C1CCN(c2nc3nc[nH]c(=O)c3s2)CC1)N1CCCCC1,84.01
3,CCC(CN1CCCC1)NC(=O)C1(c2cccc(F)c2)CC1.O=C(O)CC(O)(CC(=O)O)C(=O)O (stereo unspecified),113.9
4,CC(C)(C(=O)NCc1ccc(C#N)cc1)n1cc(Br)cn1,9.719
5,O=C(NC1CCCCC1)[C@H]1CNC[C@@H](COc2cccnc2)C1,11.4
6,COc1ccc(CN(Cc2c[nH]cn2)CC2CCCO2)c(OC)c1.O=C(O)CC(O)(CC(=O)O)C(=O)O (stereo unspecified),99.96
7,O=C(NCCc1ccccc1)N1CCCCC1C1OCCO1 (stereo unspecified),1.192
8,Cc1noc(C)c1CN1CC[C@H]2OCC[C@@H](C(=O)N3CCCO3)[C@@H]2C1,-14.86
9,N#Cc1cccc(N2CCC3(CC2)Nc2ccccc2NC3=O)n1,-5.007
10,COc1ccc(CN2CCc3ncnc(OC(C)C)c3CC2)cc1.O=C(O)C(F)(F)F,-22.8
11,CN1CC(NC(=O)CCCc2cc(Cl)sc2Cl)CCC1=O (stereo unspecified),-9.281
12,Cc1cnc(N2CCn3c(CN4CCOCC4)nnc3C2)nc1.O=C(O)C(F)(F)F,-6.202
13,COc1ccc(NC(C)C(=O)N2CCN(Cc3ccccc3)CC2)cn1 (stereo unspecified),10.35
14,O=C(CCCn1cncn1)N1CCC2(CC1)[C@H](O)C[C@@H]2OCCO,-4.804
15,COCCNc1ccc(-c2noc([C@@H]3CCCN3)n2)cn1,5.755
16,CC(NS(C)(=O)=O)C(=O)N(C)Cc1csc(-c2cccs2)n1 (stereo unspecified),-6.188
17,O=C(NCCCn1cccn1)C1COCC(=O)N1Cc1ccccc1 (stereo unspecified),-30.45
18,CC(C)OCc1ncn2c1CN(Cc1nccs1)CCC2.O=C(O)C(F)(F)F,19.89
19,COc1ccc(-c2nc(CN3CCN(CCO)CC3)co2)cc1,6.071
20,CC(C)Nc1nc2c(cc1C(=O)NCC1CC1)CCNCC2.O=C(O)C(F)(F)F.O=C(O)C(F)(F)F,-11.9
21,CC(C)(C)c1ccc(S(=O)(=O)CCNC(=O)c2cnccn2)cc1,-1.994
22,CC(C)c1nc(C2CCCN(C(=O)CCn3ccnc3)C2)no1 (stereo unspecified),-0.5429
23,O=C(Nc1cccc(F)c1)N1CCN(Cc2noc(C3CC3)n2)CC1,-10.54
24,NS(=O)(=O)N1CCc2ccc(NC(=O)CCc3ccncc3)cc21,-8.791

# Reference: ChEMBL document CHEMBL3988442, “University of Dundee, Small-Polar-MMV Screening Library” (2021)
